Inconclusive results are not listed. Values without a mark were called inactive. Active and inactive are the calls of the source. Calls follow the shape of the dose curve; as a rule, active = well fitted curve in the direction sought with a large enough effect; inconclusive = small, poorly fitted or top-dose-only effect, or another doubt; inactive = no such curve, though single readings can be large or run the other way.
Assay: Confirmation Concentration-Response Assay for Inhibitors of Tau Fibril Formation, Total Fluorescence Counterscreen for Fluorescence Polarization
Conditions: Alexa594-tau K18 total fluorescence counterscreen, interference, tau K18 with P301L mutation; series mostly up to 100 µM; fluorescence change, negative = quenching: at the top concentration
Text: NIH Molecular Libraries Probe Production Network [MLPCN] NIH Chemical Genomics Center [NCGC] MLPCN Grant: X01 MH083262-01 Assay Provider: Carlo Ballatore, University of Pennsylvania NCGC Assay Overview: The microtubule-associated protein tau is an abundant protein in the axons of neurons that stabilizes microtubules. With its ability to modulate microtubule dynamics, tau contributes directly or indirectly, to key structural and regulatory cellular functions. Particularly important is the influence tau exerts on axonal transport, which allows signaling molecules, trophic factors and other essential cellular constituents to travel along the axons. Under pathological conditions, tau becomes sequestered into insoluble aggregates called neurofibrillary tangles. This phenomenon is believed to have pathological consequences by promoting axonal transport deficits that ultimately lead to synaptic dysfunction and neuronal loss. To identify inhibitors of tau aggregation, a heparin-induced tau fibril formation assay was used that employed a recombinantly expressed fragment of tau, K18 (Q242-E372), bearing a P301L mutation (Gustke et al. 1994; Hong et al. 1998). […] Total fluorescence (555 nm excitation and 632 nm emission) was measured to identify fluorescent or absorbent compounds at this wavelength. Such compounds may be artifacts that interfere with the Alexa 594 Tau fluorescence polarization assay. Gustke, N., B. Trinczek, et al. (1994). "Domains of tau protein and interactions with microtubules." Biochemistry 33(32): 9511-22. Hong, M., V. Zhukareva, et al. (1998). "Mutation-specific functional impairments in distinct tau isoforms of hereditary FTDP-17." Science 282(5395): 1914-7. Li, W. and V. M. Lee (2006). "Characterization of two VQIXXK motifs for tau fibrillization in vitro." Biochemistry 45(51): 15692-701. von Bergen, M., S. Barghorn, et al. (2001). "Mutations of tau protein in frontotemporal dementia promote aggregation of paired helical filaments by enhancing local beta-structure." J Biol Chem 276(51): 48165-74.
For screening, 2 uL/well human K18 P301L (15 uM unlabeled and 0.24 uM Alexa 594-labeled tau final concentrations) in reagent buffer (100 mM sodium acetate pH 7) was dispensed into black solid 1536-well plates (Grenier) using a solenoid-based dispenser. Following transfer of 23 nL compound or DMSO vehicle by a pin tool, 2 uL/well heparin (20 uM final concentration) in reagent buffer was added and the plate centrifuged 15 s at 1000 RPM. Plates were incubated 6 hr at 37 C and then 1 uL/well ThT (30 uM final concentration) was added. After a 1 hr ambient incubation, the plates were read by an Envision (Perkin Elmer) to monitor Alexa 594 FP (555 nm excitation and 632 nm emission). Keywords: NIH Roadmap, MLPCN, MLI, MLSMR, NCGC, qHTS, tau, tauopathies, Alzheimer's disease, fibril, neurodegeneration, aggregation

| Compound | Potency | fluorescence change, negative = quenching |
| --- | --- | --- |
| O=C(Cc1ccccc1)Nc1sc2c(c1C(=O)Nc1ccc(Cl)cc1)CCCC2 | inactive | – |
| Cn1cc(Cl)c(C(=O)Nc2cccc(Cl)c2Cl)n1 | – | 2.07% |
| O=C(Nc1nc2ccc(S(=O)(=O)N3CCCC3)cc2s1)c1ccc(F)cc1 | – | -1.76% |
| COc1ccc2oc(-c3ccc(NC(=O)c4ccc(N5CCOCC5)c([N+](=O)[O-])c4)cc3)nc2c1 | – | -3.8% |
| Cc1ccc(N2C(=O)SC(Cc3ccccc3)C2=O)cc1 (stereo not given) | – | 14.2% |
| Cn1sc(NC(=O)c2ccccc2)nc1=O | – | 4.66% [at 57.1 µM] |
| O=C(NCCCO)Nc1ccc2nc(-c3ccco3)c(-c3ccco3)nc2c1 | 3.16 µM [quencher] (active) | – |
| O=C(Nc1nnc(S(=O)(=O)Nc2ccccc2)s1)C1CCCCC1 | – | -18.2% |
| CC(=O)Nc1sc(C)c2cnn(-c3ccccc3)c(=O)c12 | – | 4.58% [at 57.1 µM] |
| COC(=O)c1c(NC(=O)C(C)(C)C)sc2c1C(C(=O)OC)CC2 (stereo not given) | – | -17% |
| O=C(O)CC1S/C(=N/N=C/c2ccc(-c3ccc(Cl)cc3[N+](=O)[O-])o2)NC1=O (stereo not given) | – | 3.16% |
| COc1ccc(NC(=O)c2c(NC(=O)Cc3ccccc3)sc3c2CCCC3)cc1 | – | -7.74% [at 57.1 µM] |
| O=C(Nc1ccccc1)Nc1ccccc1 | – | -10.9% |
| Nc1cc(-c2ccncc2)c[nH]c1=O | – | 0.824% |
| COC(=O)c1c(NC(=O)CCCOc2cccc(C)c2)sc2c1C(C(=O)OC)CC2 (stereo not given) | – | 2.92% |
| Nc1c(-c2ccncc2)cc[nH]c1=O | – | -12.5% |
| CCN(CC)C(=O)c1nn(-c2ccc(OC)cc2)c(=O)c2c(N)scc12 | – | -20.1% [at 57.1 µM] |
| Cc1sc(N)c2c(=O)n(-c3ccccc3)ncc12 | – | -11.4% [at 57.1 µM] |
| CCOC(=O)c1nn(-c2ccccc2)c(=O)c2c(N)sc(C)c12 | – | -20.4% [at 57.1 µM] |
| CN(C)S(=O)(=O)c1cccc(N=C2NN=C(c3ccccc3)CS2)c1 | – | -15.9% |

| Compound | Potency | fluorescence change, negative = quenching |
| --- | --- | --- |
| Cc1[nH]c(=O)c(C#N)cc1-c1ccncc1 | – | 2.45% |
| COc1ncc(-c2ccccc2)cc1N | – | -2.67% [at 57.1 µM] |
| Nc1scc2c(C(=O)O)nn(-c3ccccc3)c(=O)c12 | – | 4.44% [at 57.1 µM] |
| Cc1nc2ccccc2oc1=O | – | 11.2% |
| COc1ccc(CNC(=O)Cn2nc(C)n3cccc3c2=O)cc1 | – | -6.66% |
| CC(C)(C)c1ccc(NC(=O)N2CCN(c3ccc([N+](=O)[O-])cn3)CC2)cc1 | – | -1.23% |
| Cc1cc2c(N)cccc2nn1 | – | 29.3% |
| COc1ccc(-n2nc(C(=O)O)c3csc(N)c3c2=O)cc1 | – | -15.8% [at 57.1 µM] |
| O=C(O)CC1S/C(=N/N=C/c2ccc(-c3ccccc3[N+](=O)[O-])o2)NC1=O (stereo not given) | – | 4.83% |
| COC(=O)c1c(NC(=O)CCCOc2ccc(C)cc2)sc2c1C(C(=O)OC)CC2 (stereo not given) | – | -0.983% |
| Nc1scc2c(C(=O)N3CCOCC3)nn(-c3ccccc3)c(=O)c12 | – | -0.72% [at 57.1 µM] |
| CCOC(=O)c1nn(-c2ccccc2)c(=O)c(C#N)c1C | – | 4.66% [at 57.1 µM] |
| COc1ccc(OC)c(NC(=O)c2c(NCc3cccs3)sc3c2CCCC3)c1 | – | -28.3% [at 57.1 µM] |
| COC(=O)c1c(NC(=O)CCCOc2ccc(C(C)(C)C)cc2)sc2c1C(C(=O)OC)CC2 (stereo not given) | – | 4.07% |
| CCn1c(CSc2nccn2C)nc2cc(C(=O)O)ccc21 | – | 35.7% |
| O=C(Cc1ccccc1)Nc1sc2c(c1C(=O)Nc1cccc(Cl)c1)CCCC2 | – | -7.93% [at 57.1 µM] |
| O=C(O)CN1C(=O)/C(=C/c2ccc(-c3cccc(Cl)c3)o2)SC1=S | – | -10.4% |
| COc1ccc(NC(=O)C2CCN(S(=O)(=O)c3c(C)noc3/C=C/c3cccs3)CC2)cc1Cl | – | -12.3% |
| COc1c(Cl)cccc1NC(=O)c1c(NC(=O)Cc2ccccc2)sc2c1CCCC2 | – | -3.36% [at 57.1 µM] |
| O=C(Cc1ccccc1)Nc1sc2c(c1C(=O)Nc1ccc(Br)cc1)CCCC2 | – | -4.5% [at 57.1 µM] |

Source: PubChem BioAssay AID1694 (National Center for Advancing Translational Sciences (NCATS), 2009)
